Compound activity from PubChem.
Rows were chosen to be rich in hits. Some 3.7% of all compounds tested hit in one or more screens of this group.
tim10-1 inh – growth inhibitors of tim10-1 mutant yeast; 330,000 tested, 2.2% active; AID 463190; S. cerevisiae tim10-1 ts strain growth, BacTiter-Glo, 24 h; inhibition, % at 20 µM;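 active = inhibition of at least 40%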;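 also: mutant grown at 25 °C; 0% = DMSO wells with yeast and 100% = wells holding no yeast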
TIM10 inh – TIM10 yeast growth inhibition; S. cerevisiae TIM10 strain growth, BacTiter-Glo luminescence, 24 h; inhibition, % at 10 µM; 330,000 tested, 1.4% active; AID 463195;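 active = inhibition of 40% or more at the single tested concentration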;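 also: wild-type TIM10 isogenic control strain grown at permissive 25 °C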
PfHsp90 set2 – reduces growth (ATP signal) of yeast expressing P. falciparum Hsp90. 310,000 tested, 0.32% active. inhibition, % at 9.4 µM. AID 504621. S. cerevisiae expressing PfHsp90, BacTiter-Glo ATP, 48 h; yeast lacking PDR1 and PDR3 efflux regulators;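 active = every replicate shows inhibition above about 80%, whatever the replicate mean, limit read from the data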;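 also: 0% = DMSO neutral controls and 100% = 20 µM radicicol positive controls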
tim23-1 inh – growth inhibitors of tim23-1 mutant yeast. inhibition, % at 20 µM. S. cerevisiae tim23-1 growth, BacTiter-Glo luminescence, 24 h. 330,000 tested, 1.3% active;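 active = growth inhibition of the mutant yeast at or above 50%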;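 also: temperature-sensitive mutant grown at 25 °C; plate controls were DMSO-treated mutant yeast for no effect and medium wells lacking yeast for full effect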
NALP3 yeast inh – inhibitors of NALP3 inflammasome in yeast; Yeast reconstituted NLRP3/ASC/caspase-1, beta-gal luminescence, 24 h; inhibition, % at 10 µM; 330,000 tested, 0.39% active;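 active = inhibition of 50% or more; inactive = inhibition below 50%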;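 also: plate controls were induced DMSO wells for no effect and uninduced yeast grown without galactose for full effect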
tim10-1 conf – confirmation of tim10-1 mutant yeast growth inhibitors; shares compounds with tim10-1 inh; S. cerevisiae tim10-1 ts strain growth, BacTiter-Glo, 24 h; inhibition, % at 20 µM; 7,400 tested, 56% active;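 active = inhibition of yeast growth at or above a set limit in either of two repeat tests at 20 µM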;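 also: tim10-1 mutant grown at permissive 25 °C to find synthetic lethal compounds; 0% = DMSO yeast wells and 100% = medium wells without yeast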
* = called active by the depositor.

`CCOC(=O)C1(Cc2ccc(OC)cc2)CCN(C(=O)c2cc3ccccc3[nH]2)CC1` gave tim10-1 inh 41*, TIM10 inh 24, PfHsp90 set2 15, tim23-1 inh 27, NALP3 yeast inh 15 and tim10-1 conf 29.
For Cc1nnc(SC(C)C(=O)Nc2ccc(N3CCOCC3)cc2)n1Cc1ccccc1 (centres undefined) the results were tim10-1 inh -7, TIM10 inh 8, PfHsp90 set2 -3, tim23-1 inh 11 and NALP3 yeast inh 14.
For CCOc1cc(C)nc(N2CCC(C(=O)NCC3CCCO3)CC2)n1 (centres undefined) the results were PfHsp90 set2 -17.
For CCC(=O)Oc1c(S(=O)(=O)c2ccc(C)cc2)c(C)nn1C(C)(C)C the results were tim10-1 inh 44*, TIM10 inh 13, PfHsp90 set2 -17, tim23-1 inh 43, NALP3 yeast inh 5 and tim10-1 conf 23.
Screening Cn1cnnc1SC1c2cccc3cccc(c23)C1NS(=O)(=O)c1ccc(Cl)cc1 (centres undefined) returned tim10-1 inh 12, TIM10 inh 21, PfHsp90 set2 -6, tim23-1 inh 23 and NALP3 yeast inh 8.
O=S(=O)(c1cnc(Cl)c(Br)c1)N1CCN(c2ncccn2)CC1 was read as tim10-1 inh -20, TIM10 inh 0, PfHsp90 set2 2, tim23-1 inh -12 and NALP3 yeast inh 18.
CC(C)(C)Nc1nc(SCC(=O)Nc2ccccc2)nc(N2CCOCC2)n1 was read as tim10-1 inh 46*, TIM10 inh 13, PfHsp90 set2 4, tim23-1 inh 18, NALP3 yeast inh 5 and tim10-1 conf -6.
For COc1ccc(S(=O)(=O)N2CCC3CC2c2cc(N4CCOCC4)ccc23)cc1 (centres undefined) the results were PfHsp90 set2 -5.
For Cc1cc(C)cc(-n2c(C)cc(C(=S)N3CCOCC3)c2C)c1 the results were tim10-1 inh 24, TIM10 inh 37, PfHsp90 set2 1, tim23-1 inh 31 and NALP3 yeast inh 10.
Screening O=C(NNC(=O)C1CCN(S(=O)(=O)c2cccc(Cl)c2)CC1)C1CC1 returned tim10-1 inh 12, TIM10 inh -2, PfHsp90 set2 1, tim23-1 inh 7 and NALP3 yeast inh 2.
Screening CCOc1ccccc1CNC(=O)c1ccc(NC(=O)C2=CSCCO2)cc1 returned tim10-1 inh 45*, TIM10 inh 9, PfHsp90 set2 -9, tim23-1 inh 36, NALP3 yeast inh 12 and tim10-1 conf 6.
Screening O=C(NCc1cccnc1)C(=O)NCC(c1ccco1)N1CCN(c2ccc(F)cc2)CC1 (centres undefined) returned tim10-1 inh 7, TIM10 inh 14, PfHsp90 set2 -2, tim23-1 inh 15 and NALP3 yeast inh 18.
`O=C(CC1C(=O)NCCN1Cc1ccoc1)NCCCn1ncc2ccccc21` (centres undefined) gave tim10-1 inh 16, TIM10 inh -5, PfHsp90 set2 -6, tim23-1 inh 7 and NALP3 yeast inh 15.
CCN(CC)S(=O)(=O)c1ccc(S(=O)(=O)N2CCN(C(=O)c3ccco3)CC2)cc1 was read as tim10-1 inh 8, TIM10 inh -5, PfHsp90 set2 -12, tim23-1 inh -1 and NALP3 yeast inh -8.
Screening CCOC(=O)/C=C/C(=O)Nc1nccs1 returned tim10-1 inh 43*, TIM10 inh 32, PfHsp90 set2 19, tim23-1 inh 34, NALP3 yeast inh 18 and tim10-1 conf 40*.
For CCCn1c(C)nc2c(c1=O)c1nc3ccccc3nc1n2CCC1=CCCCC1 the results were tim10-1 inh 49*, TIM10 inh 7, tim23-1 inh 39, NALP3 yeast inh 21 and tim10-1 conf -2.
`C=CCNC(=O)C1CC1(c1ccccc1)c1ccccc1` (centres undefined) gave tim10-1 inh -11, TIM10 inh 15, PfHsp90 set2 -16, tim23-1 inh 7 and NALP3 yeast inh 1.
For O=C(c1ccco1)N1CCN=C1SCc1ccccc1F the results were tim10-1 inh 44*, TIM10 inh 16, PfHsp90 set2 2, tim23-1 inh 27, NALP3 yeast inh 16 and tim10-1 conf 16.
`Cc1ccc2c(c1)C(=O)C(=O)N2CCCOc1ccccc1C` gave tim10-1 inh 10, TIM10 inh 18, PfHsp90 set2 -13, tim23-1 inh 22 and NALP3 yeast inh 16.
Screening CC(/C=N/Nc1ncc(C)c(=O)[nH]1)=C\c1ccccc1 returned tim10-1 inh 41*, TIM10 inh 14, PfHsp90 set2 -4, tim23-1 inh 6, NALP3 yeast inh 1 and tim10-1 conf 20.
CCOc1ccccc1NC(=O)/C=C/C(N)=O was read as tim10-1 inh 40*, TIM10 inh 33, PfHsp90 set2 -12, tim23-1 inh 22, NALP3 yeast inh 42 and tim10-1 conf 34*.
Screening COc1cc(C(=O)Nc2ccc(Cl)c(C(F)(F)F)c2)cc(OC)c1OC returned tim10-1 inh 43*, TIM10 inh 36, PfHsp90 set2 45, tim23-1 inh 44, NALP3 yeast inh -14 and tim10-1 conf 53*.
Cc1ccc2c(c1)N(CC(=O)NCCc1c[nH]c3ccccc13)C(=O)CO2 was read as tim10-1 inh 9, TIM10 inh 7, PfHsp90 set2 11, tim23-1 inh 10 and NALP3 yeast inh 3.
For O=C(Oc1ccccc1)N1CCN(c2ccccc2F)CC1 the results were tim10-1 inh 9, TIM10 inh -12, PfHsp90 set2 35, tim23-1 inh 7 and NALP3 yeast inh 31.
`O=C(O)c1ccc(Nc2nc(-c3ccccc3)nc3ccccc23)cc1` gave tim10-1 inh 53*, TIM10 inh 4, PfHsp90 set2 0, tim23-1 inh 15, NALP3 yeast inh 1 and tim10-1 conf 15.
Screening Cc1nn(CCCC(=O)Nc2cc(Oc3ccc(F)cc3)cc([N+](=O)[O-])c2)c(C)c1[N+](=O)[O-] returned tim10-1 inh 41*, TIM10 inh 16, tim23-1 inh 32, NALP3 yeast inh 11 and tim10-1 conf 22.
Screening CC1(c2ccc(OC(F)F)cc2)NC(=O)N(/N=C/c2c(O)ccc3ccccc23)C1=O (centres undefined) returned tim10-1 inh 42*, TIM10 inh 22, PfHsp90 set2 8, tim23-1 inh 47, NALP3 yeast inh 6 and tim10-1 conf 27.
Screening c1cc(SC2CCCCC2)cc(-c2nc3cnccn3c2NC2CCCCC2)c1 returned tim10-1 inh 20, TIM10 inh 17, PfHsp90 set2 -27, tim23-1 inh 34 and NALP3 yeast inh -9.
For CCC(C)OC(=O)C[N+](C)(C)CCOC1CC2CCC1(C)C2(C)C (centres undefined) the results were tim10-1 inh 41*, TIM10 inh 2, PfHsp90 set2 -10, tim23-1 inh 10, NALP3 yeast inh 4 and tim10-1 conf -4.
Screening CN(CC(=O)Nc1ccc(SC(F)F)cc1)C1CCCCC1 returned tim10-1 inh -11, TIM10 inh -6, PfHsp90 set2 1, tim23-1 inh 2 and NALP3 yeast inh 18.
